Source: PubChem BioAssay AID504332 (National Center for Advancing Translational Sciences (NCATS), 2011)
Screen size: about 350,000 compounds; about 31,000 (8.9%) were called active. Inconclusive results (about 15%) are left out. Calls follow the shape of the dose curve; as a rule, active = well fitted inhibition curve with a large enough effect; inconclusive = small, poorly fitted or top-dose-only effect; inactive = no such curve, though single readings can be large or run the other way. This excerpt belongs to a sample that is enriched for actives.

The compounds below were run against Histone-lysine N-methyltransferase EHMT2 (Homo sapiens) (UniProt Q96KQ7) (assay: qHTS Assay for Inhibitors of Histone Lysine Methyltransferase G9a). Details: G9a H3K9 monomethylation, AlphaScreen, 2 h; series mostly up to 59 µM; activity, negative = inhibition: at the top concentration.
Sequence of Histone-lysine N-methyltransferase EHMT2 (Homo sapiens) (Q96KQ7 913-1193 limits assumed): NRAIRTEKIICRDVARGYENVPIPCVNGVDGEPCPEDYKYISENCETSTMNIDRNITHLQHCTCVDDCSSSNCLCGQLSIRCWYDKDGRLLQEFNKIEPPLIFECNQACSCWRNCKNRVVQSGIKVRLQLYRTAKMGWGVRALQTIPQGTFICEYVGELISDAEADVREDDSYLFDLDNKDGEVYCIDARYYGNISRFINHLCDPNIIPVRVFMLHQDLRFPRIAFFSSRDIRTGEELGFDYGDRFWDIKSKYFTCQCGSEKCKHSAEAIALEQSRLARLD
Excerpt: Methylated lysines, on the N-terminal tails of histone proteins serve as epigenetic markers to recruit factors that can then modify local chromatin structure to lead to functional consequences. G9a and other members of the SUV39 family of the SET domain-containing superfamily of histone lysine methyltransferases (HMT) have been identified to specifically methylate Lys9 of histone H3 (H3K9). G9a catalyzes the mono- and di-methylation of H3K9 in mammalian euchromatic regions, where the resulting H3K9me2 is indicative of transcriptional repression. […] The inhibition of G9a will result in transcriptional activation and work synergistically with DNA methyltransferase and histone deacetylase inhibitors, to kill cancer cells. This qHTS assay for identification of G9a inhibitors is a chemiluminescence based AlphaScreen (PerkinElmer). Methylation of biotinylated-histone peptide is measured through specific antibody-based detection, in conjunction with streptavidin-coated donor and anti-IgG antibody-coated acceptor beads. The method is particularly well suited for detection of inhibitors acting by the desired histone peptide competitive mechanism and is applicable to testing other HMTs. Although AlphaScreen has significant advantages with its utility in a variety of epigenetic target assays, the primary screening data provided in this deposition should be used with caution due to the prevalence of screening artifacts. An AlphaScreen counterscreen is highly recommended to be run against any putative actives to eliminate non specific artifacts. Alternatively, one can use other AlphaScreen assays in PubChem to filter out promiscuous hits. Quinn et al. A chemiluminescence-based method for identification of histone lysine methyltransferase inhibitors. Mol Biosyst 6(5): 782-8. 2010. PMID: 20567762 [2] Baell,Holloway. New substructure filters for removal of pan assay interference compounds (PAINS) from screening libraries and for their exclusion in bioassays. J Med Chem. 53(7):2719-40. 2010. PMID: 20131845 NIH Molecular Libraries Probe Production Network [MLPCN] NIH Chemical Genomics Center [NCGC] Structural Genomics Consortium (SGC) NIH Grant: 5U54 MH084681-02
To each well of a 1,536w plate, 2ul of HMT enzyme (final 20nM) were added, using a nanoliter dispenser. The G9a- and GLP-inhibitor BIX-01294 (CID: 25150857) are used as an intraplate control, with a 16-point titration in duplicate. A Kalypsys pin-tool transferred 23nl of library compound solution in DMSO to each well. Following a 15 min incubation of enzyme with compounds at room temperature, 1ul mixture of b-H3K9 peptide substrate (final 500nM) and SAM cofactor (final 20uM) were added. Reactions were allowed to proceed at room temperature for 2 hours. Methylated b-H3K9 peptide product was detected with 0.5 ug/mL rabbit polyclonal anti-monomethyl histone H3K9 antibody (Abcam Inc., Cambridge, MA) and 20 ug/mL each streptavidin-coated donor and anti-rabbit IgG acceptor AlphaScreen beads. Antibody and beads were added in a 1ul dispense, for a final volume of 4ul, and plates were incubated, protected from the light, for 10 min at room temperature. Microplates were then read on an EnVision multilabel plate reader using the 1,536 plate HTS AlphaScreen aperture (excitation time 80 ms, measurement time 240 ms).
% is scaled to controls: 0 for no effect and ±100 for the full control effect; potency is read from the fitted curve at half-maximal effect.
Also: nearly all actives have a fitted effect of over 75% in size.

| SMILES | activity, negative = inhibition | Potency |
| --- | --- | --- |
| CCN(CCO)C(=S)Nc1cc(C(=O)OC)ccc1C(=O)OC | -9.82% [at 102 µM] (inactive) | – |
| CCOC(=O)c1c(S(=O)(=O)NCC(=O)Nc2ccc(Cl)c(C(F)(F)F)c2)c(C)n(C)c1C | -3.36% (inactive) | – |
| CC1CCCCN1CC(=O)NCc1ccc2c(c1)OCO2 (stereo unspecified) | 8.12% [at 12.7 µM] (inactive) | – |
| O=C(NC1CCCCCCC1)c1cccs1 | 6.94% [at 102 µM] (inactive) | – |
| CCCCC(=O)Nc1ccc(C(=O)NCCCn2ccnc2)cc1 | – | 12.6 µM (active) |
| Cc1nn2c(=O)cc(COC(=O)CNC(=O)c3ccc(F)cc3)nc2s1 | 1.25% (inactive) | – |
| O=S(=O)(c1ccc(SCc2ccccc2)nc1)N1CCCCCC1 | -5.2% [at 12.7 µM] (inactive) | – |
| COc1ccc(-c2csc3ncnc(N4CCN(S(=O)(=O)c5cccc(F)c5)CC4)c23)cc1 | -11.1% [at 2.33 µM] (inactive) | – |
| CCCCN(C1CCS(=O)(=O)C1)S(=O)(=O)c1ccc(C(C)C)cc1 (stereo unspecified) | -28.2% [at 102 µM] (inactive) | – |
| O=C(NCCc1c[nH]c2ccccc12)c1cccc(Br)c1 | 0.2% [at 2.33 µM] (inactive) | – |
| N#C/C=C1\Sc2ccccc2C(=O)N1CC(=O)N1CCN(S(=O)(=O)c2ccccc2)CC1 | – | 70.8 µM (active) |
| COc1ccc(NC(=O)C(=O)NCC(=O)Nc2cccc(C(F)(F)F)c2)cc1 | 2.22% [at 102 µM] (inactive) | – |
| COC(=O)c1cc(C(=O)NC(C)C2CC3CCC2C3)cc([N+](=O)[O-])c1 (stereo unspecified) | -43.7% [at 102 µM] (inactive) | – |
| CCOc1ccc(NC(=O)C2CC(=O)N=C(N)S2)cc1 (stereo unspecified) | -39.6% (inactive) | – |
| CC(C)c1cc(C(=O)O)n[nH]1 | – | 44.7 µM (active) |
| Cc1ccc(C)c(-n2ccnc2SCC(N)=O)c1 | 23.6% [at 12.7 µM] (inactive) | – |
| COc1ccc(NC(=O)CN(C)C(=O)c2cc(C3CC3)nn2-c2ccccc2)cc1 | -2.32% [at 2.33 µM] (inactive) | – |
| CC1CCN(S(=O)(=O)c2ccc3c(c2)N(CC(=O)NCc2ccccc2Cl)C(=O)CO3)CC1 | 18.5% (inactive) | – |
| Cc1c2cnn(-c3ccccc3)c(=O)c2c(C)n1C(C)C(=O)Nc1ccc(Br)cc1F (stereo unspecified) | 0.253% (inactive) | – |
| CN(C(=O)c1ccc2c(c1)N(Cc1cccc(Cl)c1)C(=O)c1ccccc1S2=O)C1CCCCC1 (stereo unspecified) | -25.6% (inactive) | – |
| C[C@H](NC(=O)c1ccccc1)C(=O)OCC(=O)c1c[nH]c2ccccc12 | -6.84% (inactive) | – |
| CCN(CC)CCN(C(=O)c1cccc([N+](=O)[O-])c1)c1nc2ccc(OC)cc2s1 | – | 50.1 µM (active) |
| CCCNC(=O)CCC(=O)N1Cc2ccccc2Oc2ncccc21 | -5.24% (inactive) | – |
| Oc1c(C(c2ccccc2Cl)N2CCOCC2)sc2nc(-c3ccco3)nn12 (stereo unspecified) | -31.5% (inactive) | – |
| Cc1ccc(N2C(=O)c3ccccc3C2(O)c2ncc[nH]2)cc1 (stereo unspecified) | – | 7.08 µM (active) |
| Cc1cc(Cl)ccc1OCC(=O)N(Cc1ccc(N(C)C)cc1)C1CCS(=O)(=O)C1 (stereo unspecified) | – | 10 µM (active) |
